{
  "source": "PubChem BioAssay AID624351",
  "about": "(Southern Research Specialized Biocontainment Screening …, 2012)",
  "note": "Among all 2,400 compounds or so, about 1,400 (58%) were called active. So high a share suggests a set chosen from earlier hits. This is one part of the list. Unmarked numbers belong to inactive results.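 Rule for the calls: active = inhibition of 30% or more at any tested dose; inconclusive = primary hits over the limit that were never retested; inactive = the rest.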",
  "data": [
    {"assay": "coupled detection enzyme interference, dose response, artefact control for MgcRacGAP inhibitor project, biochemical, coupled enzyme counter-screen (AID 624351);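 note: signal is the ADP detection kit reading of free GDP without any GAP enzyme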;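 for inhibition: 0% = median positive control wells and 100% = median negative control wells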", "details": "ADP Hunter coupled enzyme counter-screen, fluorescence, no MgcRacGAP; series mostly up to 80 µM; inhibition: at the top concentration", "units": {"inhibition": "%"}, "values": [
      {"smiles": "COc1cc(/C=C(\\C#N)C(=O)Nc2ccc3c(c2)OCCO3)ccc1O", "IC50": "32.5 µM (active)"},
      {"smiles": "O=C(c1c(Cl)cccc1Cl)N1CCN(c2cccc3[nH]ccc23)CC1", "IC50": "50.9 µM (active)"},
      {"smiles": "O=c1[nH][nH]cc1C=Nc1cc(Cl)ccc1O", "IC50": "46 µM (active)"},
      {"smiles": "CC(=O)NN1C(=O)/C(=C\\c2ccc(Br)o2)SC1=S", "inhibition": 6.09},
      {"smiles": "O=C(CSc1cn[nH]n1)Nc1cccc(C(=O)O)c1", "inhibition": 4.45},
      {"smiles": "O=C(O)c1cccc(N/N=C/c2cccs2)c1", "IC50": "62.5 µM (active)"},
      {"smiles": "CN(C)CCNC(C(=O)Nc1cccc(C(F)(F)F)c1)c1ccccc1", "note": "(stereo not given)", "inhibition": 27.1},
      {"smiles": "COc1cccc(NS(=O)(=O)c2ccc3c(c2)C2C=CCC2C(c2ccc(C(=O)O)cc2)N3)c1", "note": "(stereo not given)", "inhibition": -25},
      {"smiles": "CCOc1cc(/C=N/NC(=O)CSc2cccc3cccnc23)ccc1O", "IC50": "36.7 µM (active)"},
      {"smiles": "CCOc1cc(/C=N/NC(=O)c2ccccc2-n2cccc2)ccc1O", "IC50": "44.9 µM (active)"},
      {"smiles": "CCN(CC)c1ccc(NC(=O)CN2C(=O)NC3(CCc4ccccc43)C2=O)cc1", "note": "(stereo not given)", "IC50": "83.2 µM (active)"},
      {"smiles": "O=C(CSc1nnnn1C1CC1)N1CCN(c2ccc(O)cc2)CC1", "IC50": "31.5 µM (active)"},
      {"smiles": "COc1cc(NC(C)CCCNC(C)C)c2ncccc2c1OC", "note": "(stereo not given)", "inhibition": 4.79},
      {"smiles": "O=C(/C(=C/c1ccccc1)n1cncn1)c1ccc(Cl)cc1Cl", "inhibition": -3.68},
      {"smiles": "CSC1=NN(c2ccccc2)CN(c2ccccc2)N1C", "IC50": "72.1 µM (active)"},
      {"smiles": "Cc1[nH]ccc2c1[nH]c1cc(=O)ccc12", "IC50": "61.9 µM (active)"},
      {"smiles": "N#CC1=C(S)N(c2ccccc2)C2(CCCCC2)NC1=O", "inhibition": -2.39},
      {"smiles": "Cc1ccc(NC(=O)CN(C)C2CCCCC2)cc1Cl", "inhibition": 12.6},
      {"smiles": "COc1ccccc1CN1CCN(C(=O)c2ccncc2)CC1", "inhibition": 18.7},
      {"smiles": "COc1cccc2cc(C(=O)Oc3ccc(NC(C)=O)cc3)c(=O)oc12", "inhibition": 29.4},
      {"smiles": "CC(Oc1ccc(Cl)cc1Cl)C(=O)Nc1ccc(O)cc1", "note": "(stereo not given)", "IC50": "46.9 µM (active)"},
      {"smiles": "Cc1cc(C)c(C)c(OCCNCc2ccccc2)c1", "inhibition": 20.3},
      {"smiles": "COc1ccc(N2CCN(CC(O)COC(c3ccc(F)cc3)c3ccc(F)cc3)CC2)cc1", "note": "(stereo not given)", "inhibition": 20.5},
      {"smiles": "S=c1[nH]nc(Nc2ccccc2Cl)s1", "IC50": "51.9 µM (active)"},
      {"smiles": "CC(=O)Nc1n[nH]c(=S)s1", "IC50": "48.7 µM (active)"},
      {"smiles": "CCOC(=O)c1c(C)[nH]c(C(=O)CN2CCN(CC)CC2)c1C", "inhibition": 23.7},
      {"smiles": "O=C(CN1CCCCC1)Nc1ccc(N2CCCCCC2)cc1", "inhibition": 0.64},
      {"smiles": "O=C1C(Cl)=C(NCCc2ccccc2)C(=O)c2ccccc21", "inhibition": 6.08},
      {"smiles": "COc1ccc(NC(=O)C(C)N2CCN(C)CC2)cc1", "note": "(stereo not given)", "inhibition": 25},
      {"smiles": "COc1cc(CNc2ccc3[nH]c(=O)[nH]c3c2)ccc1OCc1ccccc1F", "inhibition": 15.4},
      {"smiles": "O=C1C=CC(=Nc2ccc3c(c2)Cc2ccccc2-3)O1", "inhibition": 25.6},
      {"smiles": "CN(C)C=NC1=NN(c2cccc(C(F)(F)F)c2)CC1", "IC50": "39.3 µM (active)"},
      {"smiles": "Cc1ccc2c(c1)cc(C(=O)NCc1ccccc1)n2C", "inhibition": 1.98},
      {"smiles": "COc1cc(C=C2NC(=O)NC2=O)ccc1O", "IC50": "19.4 µM (active)"},
      {"smiles": "CC1=NN(c2ccccc2)C(=O)/C1=C/C=C/C=C/N(C)C", "IC50": "68.9 µM (active)"},
      {"smiles": "COc1cc(/C=N/Nc2ccc(C(F)(F)F)cn2)ccc1O", "IC50": "52.5 µM (active)"},
      {"smiles": "CC(C)CC(=O)N1CCN(Cc2cccc([N+](=O)[O-])c2)CC1", "inhibition": 13.1},
      {"smiles": "Nc1ccc(-c2nc3ccc(N)cc3o2)cc1", "IC50": "44.4 µM (active)"},
      {"smiles": "C#CCOCCOCCOCCNc1nc(N2CCN(C(=O)C([C@@H](C)O)n3cc([C@@H](N)CCCCN)nn3)CC2)nc(N2CCN(C(=O)[C@H](CO)n3cc([C@@H](N)C(C)C)nn3)CC2)n1", "note": "(stereo not given in full)", "inhibition": 2.49},
      {"smiles": "Oc1ccc(Cl)cc1C=Nc1ccc2c3c(cccc13)CC2", "IC50": "14.8 µM (active)"},
      {"smiles": "Cc1c(N=Nc2ccc(O)cc2)c(=O)n(-c2ccccc2)n1C", "IC50": "19.5 µM (active)"},
      {"smiles": "CN(C)c1ccc(/C=N/N2CCN(Cc3ccccc3Cl)CC2)cc1", "IC50": "71 µM (active)"},
      {"smiles": "COc1ccc(NC(=O)c2cccc(-c3ccc(O)cc3)c2)cn1", "IC50": "41.2 µM (active)"},
      {"smiles": "COc1cc(OC)c(Cl)cc1N", "IC50": "43.9 µM (active)"},
      {"smiles": "CN(C)CCCC1Sc2ccccc2Sc2ccccc21", "note": "(stereo not given)", "inhibition": 13.6},
      {"smiles": "CCOC(=O)c1c(C)[nH]sc1=S", "IC50": "44.3 µM (active)"},
      {"smiles": "CCOc1cc(/C=N/NC(=O)c2c(-c3ccccc3)noc2C)ccc1O", "IC50": "60.4 µM (active)"},
      {"smiles": "Cn1c(=O)[nH]c(=O)c2c1[nH]c(=S)n2CCCc1ccccc1", "IC50": "15.2 µM (active)"},
      {"smiles": "CCOc1ccccc1/C=c1\\sc2ncnn2c1=O", "inhibition": 1.49},
      {"smiles": "NNc1cc([N+](=O)[O-])cc2c1C(=O)N(Cc1ccccc1)S2=O", "note": "(stereo not given)", "inhibition": -2.56},
      {"smiles": "Cc1ccc(NC(=O)CCNCc2ccco2)cc1S(=O)(=O)N(C)C", "inhibition": 17.8},
      {"smiles": "CN(C)c1ccc(NC2=C([N+](=O)[O-])CS(=O)(=O)C2)cc1", "IC50": "51.3 µM (active)"},
      {"smiles": "COc1ccc(/C=N/Nc2nc3ccccc3[nH]2)cc1OC", "IC50": "73.8 µM (active)"},
      {"smiles": "Cn1c(-c2ccccc2)cnc1NCc1ccc(-c2ccccc2)cc1", "inhibition": 25.8},
      {"smiles": "CCOc1ccc(N(CCCCO)C(=S)NC(=O)c2ccc(C)c(Br)c2)cc1", "inhibition": 27.4},
      {"smiles": "CC1CN(CCCCOc2ccc(Cl)c3ccccc23)CC(C)O1", "note": "(stereo not given)", "inhibition": 11.3},
      {"smiles": "c1cc(CN2CCN(C3CCCCCC3)CC2)ccn1", "inhibition": 23.8},
      {"smiles": "O=C1C(=Cc2cccc(O)c2O)SC(=S)N1CCCN1CCOCC1", "inhibition": 25.8},
      {"smiles": "Nc1c(Cl)ncnc1N/N=C/c1ccc(O)cc1", "IC50": "15.1 µM (active)"},
      {"smiles": "COc1cccc(OC)c1NC(=O)CN1CCN(C)CC1", "inhibition": 25.3},
      {"smiles": "COc1ccc2c(c1)c(C(=O)N/N=C/c1ccc(O)c(O)c1)c(C)n2C", "IC50": "22 µM (active)"},
      {"smiles": "Cc1ccc(Cl)c(OCCCN(C)Cc2ccccc2)c1", "inhibition": 19.9},
      {"smiles": "COc1cc(/C=C2\\SC(N)=NC2=O)cc(Cl)c1O", "IC50": "45.7 µM (active)"},
      {"smiles": "CC(=O)N1CCN(c2ccc(NCc3ccc(C(C)C)cc3)cc2)CC1", "IC50": "8.85 µM (active)"},
      {"smiles": "C/C=C/c1ccc(OCCCCN2CCN(CC)CC2)c(OC)c1", "inhibition": 15.9}
    ]}
  ]
}
